Bioassay records from PubChem BioAssay.
This is a sample that favours compounds with a hit; in the whole collection about 4% have one here.
Gli-Sufu block – Gli-Sufu pathway antagonism. inhibition, % at 5 µM. Sufu-KO-LIGHT fibroblasts, Gli luciferase reporter luminescence. 0.74% of 340,000 active. AID 588413;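 active means inhibition above about 55%, limit read from the data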;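 further: 0% = DMSO-treated cells and 100% = wells with medium but no cells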
Mdm2-MdmX inh – human Mdm2/MdmX binding inhibition. O15151+Q00987. inhibition, % at 8 µM. AID 485346. 3% of 330,000 active. SaOS-2 split-luciferase Mdm2/MdmX complementation, luminescence;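 active means inhibition of at least 50% at 8 µM in the primary screen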
Beta apoptosis – beta cell apoptosis inhibition; AID 435005; INS-1E cytokine-induced death, ATP luminescence, 48 h; percent of positive-control rescue, neutral wells zero; protection from apoptosis, % (concentration not given with the values); 0.8% of 300,000 active;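 active means Every replicate reaches about 75%, or at least half do and their mean reaches it too, limit read from the data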;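 further: 0% = cytokine-treated negative control wells and 100% = positive control rescue; higher means more ATP so stronger rescue from cytokine killing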
Jurkat NFkB inh – lowers PMA/ionomycin-induced NF-kB signal in Jurkat cells. PMA/ionomycin-induced NF-kB luciferase reporter, luminescence. inhibition, % at 4 µM. 0.53% of 330,000 active; in the data active means inhibition above about 50%
697 NFkB inh – inhibitors of the PMA/ionomycin-induced NF-kB reporter in 697 B cells | 0.33% of 330,000 active | inhibition, % at 4 µM | 697 B-cell NF-kB luciferase reporter, 16 h; in the data active means inhibition above about 35%
697 NFkB conf – inhibitors of the PMA/ionomycin-induced NF-kB reporter in 697 B cells, retest | shares compounds with 697 NFkB inh | 697 B-cell NF-kB luciferase, 16 h | inhibition, % at 4 µM | 35% of 2,000 active; in the data active means inhibition mostly above about 28%, no sharp cut-off; inactive means mostly below about 22%
Starred values were filed as active, the others as inactive; x = no result shown.

SMILES	Gli-Sufu block	Mdm2-MdmX inh	Beta apoptosis	Jurkat NFkB inh	697 NFkB inh	697 NFkB conf
COc1ccc2[nH]c3c(c2c1)CCN1C(=O)C(CC(=O)NCc2cccc(C(F)(F)F)c2)C[C@H](C(=O)N(C(C)C)C(C)C)[C@@]31C (some centres not stated)	1	39	x	x	35*	24
CN1c2ccccc2C(=O)/C(=C\Nc2ccc(F)cc2F)S1(=O)=O	0	17	0	6	15	x
COc1ccc(C(=O)N/N=C/c2ccccc2C(=O)O)cc1OC	8	-6	-1	-3	-29	x
COC(=O)c1ccc(CSc2nc3ccccc3c(=O)n2Cc2ccco2)o1	20	26	-7	2	-19	x
Cc1cc(C)c2nc(NC(=O)[C@@H](NC(=O)c3cccc(S(=O)(=O)N4CCOCC4)c3)C(C)C)sc2c1	1	16	6	10	54*	54*
Cc1sc2ncn(CC(=O)Nc3ccccc3F)c(=O)c2c1-c1ccccc1	1	20	3	4	6	x
CCOC(CNC(=O)c1ccc2nc(N3CCC(C)CC3)sc2c1)OCC	-142	-27	-1	6	-282	-178
COc1ccc(-c2c(C#N)c(N)nc(Sc3ccc(Cl)cc3)c2C#N)cc1	11	33	36	15	-18	x
C/C(=N\NC(=O)c1c([N+](=O)[O-])c(C)nn1C)c1ccc(NC(=O)c2ccc(C)o2)cc1	-28	-3	3	-27	-25	x
CCN(C1CCCCC1)S(=O)(=O)c1ccc(S(=O)(=O)NCCc2ccncc2)cc1	11	16	14	6	-3	x
CCOC(=O)c1ccc(NC(=O)Nc2ccc(Cl)cn2)cc1	-14	-15	2	-1	4	x
N=C1C(c2nc3ccccc3s2)=C(O)CN1C1CCCCC1	-41	7	2	-124	-271	-88
Oc1ccc(/C=N/Nc2ccc(C(F)(F)F)cn2)cc1	-76	-154	-5	-121	-182	x
COc1ccccc1CCNCc1ccc(OC)c(OCc2ccccc2)c1	25	39	45	20	-8	x
Cc1ccccc1N1C(=O)C(Cl)=C(N2CCCCCC2)C1=O	8	-29	-3	-13	-25	x
Cc1ccc(NS(=O)(=O)c2ccc(Br)s2)cc1S(=O)(=O)N1CCOCC1	4	13	x	-9	46*	-8
CC1(C(=O)OCC(=O)NCCNC(=O)COC(=O)C2(C)CC2(Cl)Cl)CC1(Cl)Cl (configuration not stated)	-2	8	-1	12	2	x
COc1ccc(S(=O)(=O)N2CCN(S(=O)(=O)c3ccc4c(c3)OCCO4)CC2)cc1C	-33	13	x	4	25	x
CN(C(=O)COC(=O)c1nc(Cl)c(Cl)c(Cl)c1Cl)C1CCS(=O)(=O)C1 (configuration not stated)	-5	x	x	x	x	x
Cc1ccccc1CNC(=O)C(=O)NCCC1CCCCN1S(=O)(=O)c1ccccc1 (configuration not stated)	11	16	2	1	4	x
Cc1ccc(C(=O)N2CCC3(CC2)NCCc2[nH]cnc23)cc1C	7	13	-3	-8	6	x
COC(=O)C1(CCSC)NC(c2ccc(O)c(OC)c2)C2C(=O)N(c3ccc(C)cc3)C(=O)C21 (configuration not stated)	-4	13	-2	-2	4	x
CC1CCCN(C(=O)CSc2nnc3n(C4CCCC4)c(=O)c4ccccc4n23)C1 (configuration not stated)	-3	47	1	7	35*	-5
CCOC(=O)C(=CNc1cc(C)ccc1C)C(=O)OCC	-1	12	-21	1	38*	29*
O=C(NNC(=S)Nc1ccccc1)C1CCCCC1	-1	0	2	4	-4	x
SMILES	Gli-Sufu block	Mdm2-MdmX inh	Beta apoptosis	Jurkat NFkB inh	697 NFkB inh	697 NFkB conf
CCOc1ncccc1C(=O)Nc1nnc(C2CC2)s1	-9	11	3	12	39*	-2
COc1ccc(/C=C2\SC(=S)N(CCC(=O)Nc3ccc(C(=O)O)cc3)C2=O)cc1	32	-4	-2	-19	44*	60*
NC(=O)C1CCN(C(=O)COc2ccc3ccccc3c2Br)CC1	4	8	0	9	57*	60*
C=CCn1c(=O)[nH]c2cc(C(=O)N3CCN(c4cc(C)ccc4C)CC3)ccc2c1=O	11	29	3	1	-2	x
COc1ccc(-c2nc(-c3ccccn3)ncc2S(C)(=O)=O)cc1	-10	21	2	-8	-9	x
COc1ccccc1/C=C/C=N/Nc1cccc(C(=O)O)c1	-53	-149	-10	-113	-275	-39
